Screening results from PubChem.
Compounds with a hit are over-represented: about 6.5% of the library has one in this group of screens.
HT1080 IDH1KD tx – toxicity to HT-1080 IDH1 knockdown cells (counter line). HT-1080 IDH1 knockdown viability, ATP luminescence, 48 h. Potency, µM (titrated, usually from 46.1 µM), without a hit: at the highest dose activity, negative = toxicity, usual class: cytotoxic. actives 2% (n = 360,000);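 also: potency is read from the fitted curve at half-maximal effect; 0% = DMSO wells and -100% = cell-free medium wells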
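Luminescent ATP read-out (CellTiter-Glo, 10 min at room temperature) after 48 h compound exposure at 37 °C gave viability of IDH1-knockdown HT-1080 cells. Activity was normalised to DMSO and cell-free wells, then fitted as concentration-response curves.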
Giardia kill – Giardia lamblia killing; AID 540267; activity change, % at 7.66 µM, hits read low; Giardia lamblia trophozoite viability; actives 0.15% (n = 340,000); in the data active = activity change below about -80%; inconclusive = between about -30% and that limit;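 also: parasites exposed to compound for two days anaerobically before the ATP read; % is scaled to controls: 0 for no effect and ±100 for the full control effect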
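Compounds were tested on trophozoites seeded at 100 cells/well and held 48 hrs at 37 deg C anaerobically. An ATP-based luminescent kit measured the remaining live cells.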
HT1080-NT tox – kills 2HG-producing HT-1080-NT fibrosarcoma cells. HT-1080-NT fibrosarcoma viability, CellTiter-Glo ATP luminescence, 48 h. AID 686970. actives 1.6% (n = 360,000). Potency, µM (series often up to 46.1 µM), for the others: at the highest dose activity, negative = less viability, most hits filed as cytotoxic;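 also: NT is the 2HG producing partner of a matched IDH1 knockdown line; potency is read from the fitted curve at half-maximal effect; 0% = DMSO-treated cells and -100% = media-only wells without cells; nearly all actives have a fitted effect of over 55% in size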
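Read-out is CellTiter-Glo luminescence after 10 minutes at room temperature, following 48 hours' compound treatment of HT-1080-NT cells (750 cells/well, RPMI, 5% FBS, 37 degrees C).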
TGFb inhibitor – blocks TGF-b signaling; HepG2 CAGA-GFP TGF-b/SMAD3 reporter, GFP fluorescence, 18 h; TGF-beta stimulated, 500 pg/mL final; Potency, µM (titrated, usually from 46.1 µM), for the others: top-dose activity, negative = inhibition, actives largely listed as inhibitors; actives 1.2% (n = 410,000); AID 588855; also: potency is read from the fitted curve at half-maximal effect; % is scaled to controls: 0 for no effect and ±100 for the full control effect; nearly all actives have a fitted effect of over 65% in size
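First, reporter cells (HEPG2 CAGA-GFP) rested 2 h at 37 degrees C. Next, compounds were pinned in and TGF-beta added to 500 pg/mL final. After 18 h, GFP was imaged per cell and summed per well.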
HepG2 tox – HepG2 cytotoxicity, counter-screen for TGF-b inhibitors | actives 0.76% (n = 410,000) | HepG2 CAGA-GFP viability, ATP luminescence, 18 h | Potency, µM (highest dose often 46.1 µM), for the others: at the highest dose activity change, negative = cytotoxicity, hits mostly cytotoxic | AID 588856; also: potency is read from the fitted curve at half-maximal effect
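CellTiter-Glo luminescence gave cytotoxicity after 18 hours at 37 degrees C. The cells were HepG2 CAGA-GFP in 1% FBS DMEM, stimulated with 500 pg/mL TGF-beta after compound addition. %Activity was normalised to no-cell wells (complete cell-killing) and DMSO (no toxicity), and curves were fitted and classified.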
IL-1B inflam inh – inhibitors of inflammasome signaling (IL-1 beta secretion); THP-1 LPS/ATP IL-1B secretion, AlphaLISA, 16 h; hits give low values; activity change, % at 57.5 µM; actives 4.7% (n = 360,000); AID 743279; in the data active = activity change below about -50%; inconclusive = mostly about -30% to -49%; also: % is scaled to controls: 0 for no effect and ±100 for the full control effect
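Secreted IL-1B measured by AlphaLISA bead assay after 16 h compound exposure of THP-1 cells; compounds (final up to 57.5 uM) added 1 h before LPS (250 ng/mL) and ATP (1.25 mM) stimulation; lower signal means less secretion.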
* marks the source's active call; other numbers are inactive results; [ ] = remark or other dose. Unless noted, calls follow the shape of the dose curve; as a rule, active = well fitted curve in the direction sought with a large enough effect; inconclusive = small, poorly fitted or top-dose-only effect, or another doubt; inactive = no such curve, though single readings can be large; an effect the other way counts as inactive or inconclusive.

COc1ccccc1N(CC(O)COc1c(C)cc(C)cc1C)S(=O)(=O)c1ccccc1 (configuration not stated) was read as HT1080 IDH1KD tx -5%, Giardia kill -15, HT1080-NT tox 4%, TGFb inhibitor 13µM*, HepG2 tox 11% and IL-1B inflam inh -56*.
Cc1ccc(CNC(=O)C2CCCN(S(=O)(=O)c3cnc[nH]3)C2)cc1 (configuration not stated) was read as HT1080 IDH1KD tx 0%, Giardia kill -19, HT1080-NT tox -3%, TGFb inhibitor -6%, HepG2 tox 0% and IL-1B inflam inh 21.
For Cc1csc(NC(=O)c2ccco2)n1 the results were HT1080 IDH1KD tx 17%, Giardia kill -1, HT1080-NT tox -1%, TGFb inhibitor 15%, HepG2 tox 0% and IL-1B inflam inh 26.
CCOC(=O)c1c(NC(=O)CSc2nc3cc(Cl)ccc3c(=O)n2Cc2ccco2)sc(C(=O)N(C)C)c1C was read as HT1080 IDH1KD tx inconclusive, Giardia kill 5, HT1080-NT tox inconclusive, TGFb inhibitor -3%, HepG2 tox 21% and IL-1B inflam inh -58*.
O=[N+]([O-])c1cnc(Nc2ccc(Cl)cn2)c([N+](=O)[O-])c1 was read as HT1080 IDH1KD tx inconclusive, Giardia kill inconclusive, HT1080-NT tox -27%, TGFb inhibitor inconclusive, HepG2 tox -92% and IL-1B inflam inh -55*.
Screening CC12CNCC(C)(CN(C3(O)C(=O)Nc4ccc(Br)cc43)C1)C2=O (configuration not stated) returned HT1080 IDH1KD tx 3%, Giardia kill 0, HT1080-NT tox 2%, TGFb inhibitor -12%, HepG2 tox -2% and IL-1B inflam inh 54.
CC(=O)c1cccc(NC(=O)Nc2cnn(Cc3ccc(Cl)cc3Cl)c2)c1 was read as HT1080 IDH1KD tx 14µM*, Giardia kill -3, HT1080-NT tox inconclusive, TGFb inhibitor inconclusive, HepG2 tox -21% and IL-1B inflam inh inconclusive.
`CCc1n[nH]c(=S)n1/N=C/c1ccc(N(CC)CC)cc1` gave HT1080 IDH1KD tx -11%, Giardia kill 8, HT1080-NT tox -19%, TGFb inhibitor -12%, HepG2 tox 7% and IL-1B inflam inh 20.
`CCOCCCNC(=O)c1ccc2c(c1)ncn2C1CCCC1` gave HT1080 IDH1KD tx -6%[9.24 µM], Giardia kill -3, HT1080-NT tox -4%, TGFb inhibitor -8%, HepG2 tox -1% and IL-1B inflam inh 9.
`Cc1cc(Br)c(NC(=O)COn2nnc3ccc(S(C)(=O)=O)cc32)c(Br)c1` gave HT1080 IDH1KD tx -4%, Giardia kill -5, HT1080-NT tox -5%, TGFb inhibitor -12%, HepG2 tox 5% and IL-1B inflam inh -65*.
Screening C=CCN(c1cccc(C(F)(F)F)c1)S(=O)(=O)c1cccc(C(=O)OCC(=O)NC(N)=O)c1 returned HT1080 IDH1KD tx -1%, Giardia kill -18, HT1080-NT tox -2%, TGFb inhibitor 6%, HepG2 tox -3% and IL-1B inflam inh 24.
Screening COc1ccccc1CNc1nc(NCCOc2ccccc2Cl)c2sccc2n1 returned HT1080 IDH1KD tx inconclusive, HT1080-NT tox 23µM*, TGFb inhibitor inconclusive, HepG2 tox -64% and IL-1B inflam inh -86*.
Screening Nc1nnc(CC(=O)N/N=C/c2ccc(-c3ccc(F)cc3)o2)s1 returned HT1080 IDH1KD tx 9%, Giardia kill -30, HT1080-NT tox 16%, TGFb inhibitor 2%, HepG2 tox 4% and IL-1B inflam inh -51*.
For O=C(Nc1cccc([N+](=O)[O-])c1)c1ccc([N+](=O)[O-])o1 the results were HT1080 IDH1KD tx inconclusive, HT1080-NT tox inconclusive, TGFb inhibitor inconclusive, HepG2 tox -63% and IL-1B inflam inh -103*.
For CCCn1c(=N)n(CC(=O)C(C)(C)C)c2ccccc21 the results were HT1080 IDH1KD tx -16%, Giardia kill 3, HT1080-NT tox -13%, TGFb inhibitor -1%, HepG2 tox 0% and IL-1B inflam inh -7.
For COc1ccc(Cc2nc3ccc(C(=O)NCCCSC)cc3o2)cc1OC the results were HT1080 IDH1KD tx 0%, Giardia kill 5, HT1080-NT tox -5%, TGFb inhibitor -28%, HepG2 tox -38% and IL-1B inflam inh 0.
For O=C(CCc1ccccc1)Nc1ccc(F)c([N+](=O)[O-])c1 the results were HT1080 IDH1KD tx -1%, Giardia kill 7, HT1080-NT tox -16%, TGFb inhibitor -18%, HepG2 tox 4% and IL-1B inflam inh -94*.
Oc1ccccc1/C=N/NC(=S)NC1CC2CCC1C2 (configuration not stated) was read as HT1080 IDH1KD tx inconclusive, Giardia kill -28, HT1080-NT tox 21µM*, TGFb inhibitor inconclusive, HepG2 tox -55% and IL-1B inflam inh -78*.
For CCCCCCCCN1C(=O)[C@H](CC(=O)NCc2ccc(C)o2)C[C@@]2(C(=O)OC)CC(C)(C)CC=C12 the results were HT1080 IDH1KD tx inconclusive, HT1080-NT tox inconclusive and IL-1B inflam inh -71*.
CCOC(=O)COc1ccc(C(=O)CC)cc1OC was read as HT1080 IDH1KD tx 17%, Giardia kill 26, HT1080-NT tox 15%, TGFb inhibitor 8%, HepG2 tox -1% and IL-1B inflam inh -1.
CCC(C)c1ccc(NC(=S)NC2CCN(Cc3ccccc3)CC2)cc1 (configuration not stated) was read as HT1080 IDH1KD tx inconclusive, Giardia kill -5, HT1080-NT tox 18µM*, TGFb inhibitor 10µM*, HepG2 tox 14µM* and IL-1B inflam inh -94*.
O=C(NCc1cccs1)C1CCN(c2nccs2)CC1 was read as HT1080 IDH1KD tx 10%, Giardia kill 5, HT1080-NT tox 5%, TGFb inhibitor -7%, HepG2 tox 7% and IL-1B inflam inh -10.
`Cc1cc2ccccn2c1C(=O)c1ccc([N+](=O)[O-])o1` gave HT1080 IDH1KD tx 16µM*, Giardia kill inconclusive, HT1080-NT tox inconclusive, TGFb inhibitor 11µM*, HepG2 tox 11µM* and IL-1B inflam inh -99*.
